# According to the supplement of paper PMC11219838:
# Unmarked numbers belong to inactive results.
# System: Caenorhabditis elegans L1 (N2)
# Assay: survival and reproduction score of C. elegans L1 (0: 0-10 living worms, 1: 11-20, 2: 21-50, 3: >50, 4: overgrown) (score 0-4); higher = more worms, less nematicidal, active = 1 or less; extreme values may be limits of the assay
# Conditions: 60 µM; 6 days; temperature: 20 °C
# Method in brief: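 Synchronized C. elegans N2 L1s (about 20 per well) were grown in 96-well plates in liquid NGM with E. coli HB101 and compound at 60 µM final (0.6% v/v DMSO), shaken sealed at 200 rpm and 20 °C for 6 days. The ordinal score for survival and reproduction counted living worms per well under a dissection microscope. The scale ran 0 (0–10 worms) to 4 (overgrown, starved), averaged over two biological replicates.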
row,SMILES,survival and reproduction score
1,COc1ccccc1-c1noc(-c2ccccc2C)n1,4
2,Cn1c(SCc2cccc(F)c2)nnc1-c1ccco1,4
3,N#Cc1ccc(CSc2nnc(-c3ccco3)o2)cc1,1.5
4,O=C(CSc1nnc(-c2ccco2)o1)Nc1ccc(Br)cn1,4
5,CNC(=O)c1ccccc1-c1nc(-c2ccc(Cl)cc2)no1,4
6,COc1ccc(Cl)cc1-c1nnc(SCC(=O)Nc2nccs2)o1,4
7,O=C(Nc1cccnc1)c1ccccc1-c1nc(-c2ccc(Cl)cc2)no1,4
8,CCn1c(SCc2nc(-c3cccs3)no2)nnc1-c1ccco1,2
9,O=C(Nc1ccccc1-c1nc(-c2ccncc2)no1)c1cccc(Cl)c1,4
10,N#Cc1ccc(OCc2nc(-c3cccs3)no2)cc1,4
11,Fc1ccccc1-c1nc(-c2ccc(Cl)cc2)no1,1 (active)
12,COc1ccc(-c2noc(COc3ccc(Br)c(C)c3)n2)cc1,4
13,COc1ccc(-c2noc(COc3ccc(Cl)cc3C)n2)cc1,4
14,COC(=O)c1ccc(CSc2nnc(-c3cccnc3)o2)cc1,4
15,COc1ccc(-c2noc(COc3ccc(C)cc3Br)n2)cc1,4
16,Clc1cc(Br)ccc1OCc1nc(-c2ccncc2)no1,4
17,COc1ccc(Cl)cc1-c1noc(COc2ccccc2C)n1,4
18,Cc1ccccc1CSc1nnc(-c2ccccc2Cl)o1,4
19,O=C(CSc1nnc(-c2ccccc2Cl)o1)Nc1ccccn1,4
20,c1cncc(-c2noc(COc3cccc4ccccc34)n2)c1,4
